# Laboratory results taken from PubChem BioAssay (EPA / NIEHS).
# Results filed as inconclusive are left out. Calls of active or inactive are those of the source. The calls were made as follows: active = hit-call score of the fitted dose curve at least 0.9, where 1 is the maximum; inconclusive = response in the unintended direction; inactive = score below 0.9.
# Experiments:
# [1] = target: bovine Dopamine Receptor (DR), Non-selective Binding, DRD1 (gene 281125) (UniProt Q95136); test: NVS_GPCR_bDR_NonSelective: NovaScreen (NVS) G Protein-Coupled Receptor Assay for bovine Dopamine Receptor (DR), Non-selective Binding (AID 2283241)
# bovine Dopamine Receptor (DR), Non-selective Binding, DRD1 (gene 281125), sequence (Q95136 whole entry, looked up): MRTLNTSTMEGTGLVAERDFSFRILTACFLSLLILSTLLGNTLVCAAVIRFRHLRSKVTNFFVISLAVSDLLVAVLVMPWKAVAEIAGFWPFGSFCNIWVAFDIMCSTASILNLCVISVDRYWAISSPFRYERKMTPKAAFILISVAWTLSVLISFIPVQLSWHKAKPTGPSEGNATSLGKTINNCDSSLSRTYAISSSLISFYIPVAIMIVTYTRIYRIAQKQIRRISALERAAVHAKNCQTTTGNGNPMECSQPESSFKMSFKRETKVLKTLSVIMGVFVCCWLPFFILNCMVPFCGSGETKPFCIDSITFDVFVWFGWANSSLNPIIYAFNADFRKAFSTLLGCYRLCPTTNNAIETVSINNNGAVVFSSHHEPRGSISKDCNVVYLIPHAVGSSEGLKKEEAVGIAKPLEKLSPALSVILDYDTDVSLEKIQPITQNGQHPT
# How it was run: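 Bovine striatal membranes; radioligand displacement read by filtration and scintillation counting 1 h after dosing, loss of signal vs DMSO. Screened in duplicate at 25 uM, then concentration-response for hits.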
# [2] = NVS_GPCR_bNPY_NonSelective: NovaScreen (NVS) G Protein-Coupled Receptor Assay for bovine Neuropeptide Y (NPY) Receptor, Non-selective Binding (AID 2283245)
# How it was run: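 Bovine hippocampal membranes incubated 1 hour with radioligand and test chemical. Bound ligand measured by filter-based scintillation counting. Single-concentration screen at 25 uM in duplicate, then concentration-response up to 50 uM.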
# [3] = system: bovine Histamine 1 Receptor (H1), gene 281231; test: NVS_GPCR_bH1: NovaScreen (NVS) G Protein-Coupled Receptor Assay for bovine Histamine 1 Receptor (H1) (AID 2283246)
# How it was run: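 Radioligand displacement on bovine cerebellar membranes, 1 h after dosing, filter-based scintillation read-out; loss of signal vs DMSO. Duplicate single-concentration screen at 25 uM, then concentration-response up to 50 uM for hits.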
# [4] = system: guinea pig Leukotriene B4 Receptor (LTB4), gene 100379538; test: NVS_GPCR_gLTB4: NovaScreen (NVS) G Protein-Coupled Receptor Assay for guinea pig Leukotriene B4 Receptor (LTB4) (AID 2283247)
# How it was run: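 Radioligand displacement on guinea pig spleen membranes, filter-based scintillation counting 2 h after dosing. Primary duplicate single point at 25 uM; hits over threshold (e.g. 30% inhibition) run in concentration-response up to 50 uM, DMSO baseline.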
# [5] = target: guinea pig Leukotriene D4 Receptor (LTD4), CYSLTR1 (gene 100135514) (UniProt Q2NNR5); test: NVS_GPCR_gLTD4: NovaScreen (NVS) G Protein-Coupled Receptor Assay for guinea pig Leukotriene D4 Receptor (LTD4) (AID 2283248)
# guinea pig Leukotriene D4 Receptor (LTD4), CYSLTR1 (gene 100135514), sequence (Q2NNR5 whole entry, looked up): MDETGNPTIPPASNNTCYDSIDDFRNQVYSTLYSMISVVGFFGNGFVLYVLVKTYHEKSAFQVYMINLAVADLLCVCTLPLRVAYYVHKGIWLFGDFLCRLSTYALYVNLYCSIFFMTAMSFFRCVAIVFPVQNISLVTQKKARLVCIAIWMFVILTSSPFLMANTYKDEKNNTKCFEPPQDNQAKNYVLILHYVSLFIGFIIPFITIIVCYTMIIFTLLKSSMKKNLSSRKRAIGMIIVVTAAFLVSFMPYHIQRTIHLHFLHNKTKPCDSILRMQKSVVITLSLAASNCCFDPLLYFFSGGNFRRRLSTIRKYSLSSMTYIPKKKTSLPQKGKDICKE
# How it was run: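 Radioligand displacement on guinea pig lung membranes, 1 h incubation, filtration and scintillation counting; DMSO as negative control. Duplicate 25 uM primary screen, then singleton concentration-response up to 50 uM.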
# [6] = system: guinea pig Muscarinic, Peripheral (Mperiperal) Receptor, Non-selective Binding, gene 100379235; test: NVS_GPCR_gMPeripheral_NonSelective: NovaScreen (NVS) G Protein-Coupled Receptor Assay for guinea pig Muscarinic, Peripheral (Mperiperal) Receptor, Non-selective Binding (AID 2283250)
# How it was run: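 Guinea pig bladder membranes, radioligand binding read 1 h after dosing by filter scintillation counting; loss of signal vs DMSO. Primary duplicate screen at 25 uM, then concentration-response up to 50 uM.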
structure (smiles),measurement,setting,value
CCCN(CCC)c1c([N+](=O)[O-])cc(C(F)(F)F)c(N)c1[N+](=O)[O-],outcome,[1],inactive
CC(C)(C)[C@@H](O)[C@@H](Cc1ccc(Cl)cc1)n1cncn1,AC50,[2],46.6 µM (active)
CC(=O)S[C@@H]1CC2=CC(=O)CC[C@]2(C)[C@H]2CC[C@@]3(C)[C@@H](CC[C@@]34CCC(=O)O4)[C@H]12,outcome,[3],inactive
C[C@]12C[C@H](O)[C@H]3[C@@H](CCC4=CC(=O)CC[C@@]43C)[C@@H]1CC[C@@H]2C(=O)CO,outcome,[4],inactive
CCOC(=O)NCCOc1ccc(Oc2ccccc2)cc1,outcome,[4],inactive
CCNc1nc(N)nc(Cl)n1,outcome,[5],inactive
CCCOC(=O)NCCCN(C)C,outcome,[6],inactive
N#CSCSc1nc2ccccc2s1,AC50,[6],7.3 µM (active)
